Among the data in ChEMBL document CHEMBL4513137, “CO-ADD screening of University of Manchester (UK) compounds” are Inhibition values, retold here.

SMILES strings stand for the structures. Entries with a potency or affinity are not part of this list.

The subject of one test is Candida albicans. The settings on record: 32 ug/mL.
Broadly, the Inhibition is the relative decrease from the control value, in per cent. On to `COc1ccc(Nc2ccccc2-c2ccc([N+](=O)[O-])cc2)cc1`, for which the Inhibition was determined as 5.77%.

For the molecule `c1ccc(Nc2ccccc2-c2ncccn2)cc1`, the Inhibition came to 12.1%.

Take `O=[N+]([O-])c1ccc(-c2ccccc2Nc2ccccc2)cc1`: the Inhibition was 9.3%.

For `Clc1cc(Br)cc(Cl)c1-c1ccccc1Nc1ccccc1`, the Inhibition worked out at 5.55%.

For the molecule `O=[N+]([O-])c1ccc(-c2c(Nc3ccccc3)ccc3ccccc23)cc1`, the Inhibition came out at 1.64%.

As for `O=[N+]([O-])c1ccc(-c2ccccc2Nc2ccccc2)cc1C(F)(F)F`, the Inhibition turned out to be 12.5%.

Consider `Cc1cc(C)c(Nc2ccccc2-c2ccc([N+](=O)[O-])cc2)c(C)c1`, for which the Inhibition is 7.08%.

For the molecule `COc1cccc(Nc2ccccc2)c1-c1c(Cl)cc(Br)cc1Cl`, the Inhibition turned out to be 23.8%.

For the molecule `O=[N+]([O-])c1ccc(-c2ccccc2Nc2ccccc2Br)cc1`, the Inhibition stood at 4.47%.

For `CC(=O)c1ccc(-c2ccccc2Nc2ccccc2)cc1`, the Inhibition was 1.55%.

Take `O=[N+]([O-])c1ccc2c3ccccc3n(-c3ccccc3)c2c1`: the Inhibition is 8.19%.

For `O=[N+]([O-])c1ccc(-c2c(Nc3ccccc3)cccc2-c2ccccc2)cc1`, the Inhibition worked out at 7.71%.

With `CC[C@@H](Nc1ccccc1-c1c(Cl)cc(Br)cc1Cl)c1ccccc1`, the Inhibition is 9.45%.

`O=[N+]([O-])c1ccc(-c2ccccc2Nc2ccccc2)cc1F`: the Inhibition was determined as 8.22%.

Regarding `O=[N+]([O-])c1ccc(-c2ccccc2N(Cc2ccccc2)c2ccccc2)cc1`, the Inhibition was determined as 8.51%.

Consider `Cc1cccc(C)c1Nc1ccccc1-c1ccccc1[N+](=O)[O-]`, for which the Inhibition worked out at 6.73%.

With `N#Cc1ccc(-c2ccccc2Nc2ccccc2)cc1`, the Inhibition is 10.8%.

As for `COc1cc([N+](=O)[O-])ccc1-c1c(Nc2ccccc2)cccc1OC`, the Inhibition turned out to be 5.26%.

On to `Cc1cc([N+](=O)[O-])ccc1-c1ccccc1N(C)c1ccccc1`, for which the Inhibition turned out to be 5.96%.

For the molecule `Cc1ccccc1Nc1ccccc1-c1ccc([N+](=O)[O-])cc1`, the Inhibition is -0.09%.

On to `COc1cc([N+](=O)[O-])ccc1-c1ccccc1Nc1ccccc1`, for which the Inhibition is 5.71%.

Consider `COc1cccc(N(C)c2cccc(OC)c2-c2ccc([N+](=O)[O-])cc2C)c1`, for which the Inhibition came out at 3.58%.

Take `O=[N+]([O-])c1ccc(-c2ccccc2Nc2ccccc2)c(Cl)c1`: the Inhibition came to 10.1%.

As to `O=[N+]([O-])c1ccc(-c2cccc3c2[nH]c2ccccc23)cc1`, the Inhibition is 4.69%.

Consider `O=[N+]([O-])c1cc(Cl)c(-c2ccccc2Nc2ccccc2)c(Cl)c1`, for which the Inhibition is 6.95%.

Regarding `CN(c1ccccc1)c1ccccc1-c1ccc([N+](=O)[O-])cc1`, the Inhibition is 4.63%.

As to `COc1cccc(Nc2ccccc2)c1-c1ccc([N+](=O)[O-])cc1`, the Inhibition turned out to be 7.07%.

The subject of a further test is Cryptococcus neoformans. The settings on record: Concentration 32 ug.mL-1; ASSAY_TEST Inhibition of Fungal Growth; detection method Resazurin; Absorption (OD600-OD570); plate type 384well; NBS; CORNING #3640.
On to `COc1ccc(Nc2ccccc2-c2ccc([N+](=O)[O-])cc2)cc1`, for which the Inhibition amounted to 2.27%.

On to `c1ccc(Nc2ccccc2-c2ncccn2)cc1`, for which the Inhibition is 7.92%.

Regarding `O=[N+]([O-])c1ccc(-c2ccccc2Nc2ccccc2)cc1`, the Inhibition was 1.06%.

Consider `Clc1cc(Br)cc(Cl)c1-c1ccccc1Nc1ccccc1`, for which the Inhibition is 2.48%.

Consider `O=[N+]([O-])c1ccc(-c2c(Nc3ccccc3)ccc3ccccc23)cc1`, for which the Inhibition was determined as 0.54%.

For the molecule `O=[N+]([O-])c1ccc(-c2ccccc2Nc2ccccc2)cc1C(F)(F)F`, the Inhibition is 2.9%.

On to `Cc1cc(C)c(Nc2ccccc2-c2ccc([N+](=O)[O-])cc2)c(C)c1`, for which the Inhibition is on record as 1.01%.

For the molecule `COc1cccc(Nc2ccccc2)c1-c1c(Cl)cc(Br)cc1Cl`, the Inhibition turned out to be 9.7%.

As for `O=[N+]([O-])c1ccc(-c2ccccc2Nc2ccccc2Br)cc1`, the Inhibition is reported as 1.33%.

With `CC(=O)c1ccc(-c2ccccc2Nc2ccccc2)cc1`, the Inhibition came out at 0.86%.

For the molecule `O=[N+]([O-])c1ccc2c3ccccc3n(-c3ccccc3)c2c1`, the Inhibition came out at 2.74%.

With `O=[N+]([O-])c1ccc(-c2c(Nc3ccccc3)cccc2-c2ccccc2)cc1`, the Inhibition is 2.38%.

`CC[C@@H](Nc1ccccc1-c1c(Cl)cc(Br)cc1Cl)c1ccccc1`: the Inhibition is listed as 0.76%.

For `O=[N+]([O-])c1ccc(-c2ccccc2Nc2ccccc2)cc1F`, the Inhibition was 3.42%.

Turning to `O=[N+]([O-])c1ccc(-c2ccccc2N(Cc2ccccc2)c2ccccc2)cc1`, the Inhibition was found to be 2.22%.

Regarding `Cc1cccc(C)c1Nc1ccccc1-c1ccccc1[N+](=O)[O-]`, the Inhibition worked out at 4.1%.

Regarding `N#Cc1ccc(-c2ccccc2Nc2ccccc2)cc1`, the Inhibition is given as 2.95%.

As for `COc1cc([N+](=O)[O-])ccc1-c1c(Nc2ccccc2)cccc1OC`, the Inhibition is reported as -2.27%.

As for `Cc1cc([N+](=O)[O-])ccc1-c1ccccc1N(C)c1ccccc1`, the Inhibition was -0.44%.

Take `Cc1ccccc1Nc1ccccc1-c1ccc([N+](=O)[O-])cc1`: the Inhibition is recorded as -1.9%.

With `COc1cc([N+](=O)[O-])ccc1-c1ccccc1Nc1ccccc1`, the Inhibition is -0.44%.

For `COc1cccc(N(C)c2cccc(OC)c2-c2ccc([N+](=O)[O-])cc2C)c1`, the Inhibition is recorded as -0.6%.

Consider `O=[N+]([O-])c1ccc(-c2ccccc2Nc2ccccc2)c(Cl)c1`, for which the Inhibition was found to be 1.38%.

As for `O=[N+]([O-])c1ccc(-c2cccc3c2[nH]c2ccccc23)cc1`, the Inhibition was -0.08%.

As for `O=[N+]([O-])c1cc(Cl)c(-c2ccccc2Nc2ccccc2)c(Cl)c1`, the Inhibition is reported as -0.86%.

As for `CN(c1ccccc1)c1ccccc1-c1ccc([N+](=O)[O-])cc1`, the Inhibition was 1.49%.

As for `COc1cccc(Nc2ccccc2)c1-c1ccc([N+](=O)[O-])cc1`, the Inhibition is on record as 1.49%.
